Source: PMC7862700, “An all-to-all approach to the identification of sequence-specific readers for epigenetic DNA modifications on cytosine”

What was measured:
Assay in all cases: DAPPL (digital affinity profiling via proximity ligation, sequencing); 10 mM Tris-HCl pH 7.5, 50 mM NaCl, 1 mM DTT, 4% glycerol, room temperature, 30 min; GST-TFs on glutathione beads, 16-mer random dsDNA library, 0.1% formaldehyde crosslink after washing; high values mean tight binding
FEV = molecular target: T1, FEV (Homo sapiens, UniProt Q99581 1-238); details: protein: recombinant; tags: N-terminal GST; dsDNA, one strand shown
T1 sequence: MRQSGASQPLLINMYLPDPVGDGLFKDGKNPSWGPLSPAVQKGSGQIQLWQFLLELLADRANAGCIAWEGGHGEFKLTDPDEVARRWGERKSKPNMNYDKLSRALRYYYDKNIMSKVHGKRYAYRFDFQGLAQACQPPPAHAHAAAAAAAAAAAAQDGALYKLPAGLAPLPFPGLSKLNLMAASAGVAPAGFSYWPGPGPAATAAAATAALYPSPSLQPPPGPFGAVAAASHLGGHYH
Method in brief: (§1)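 Binding signal is each hexamer's read frequency for a factor divided by its frequency in the tag-only sample. The factors were GST-fused human transcription factors from yeast, captured on glutathione beads, DNA-barcoded and pooled with that sample. Pools were incubated with 200 nmole of a random double-stranded 16-mer DNA library in Tris/NaCl/DTT/glycerol buffer at room temperature for 30 min, then washed, crosslinked with 0.1% formaldehyde, proximity-ligated with BsaI/T4 ligase (1 h, 37 °C), PCR-amplified and sequenced on an Illumina NextSeq500.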

ETV5 = ETV5 (Homo sapiens, UniProt P41161 1-510); details: protein: recombinant; tags: N-terminal GST; dsDNA, one strand shown
Method in brief: as §1

HSF1 = HSF1 (Homo sapiens, UniProt Q00613 1-529); details: protein: recombinant; tags: N-terminal GST; chain copies: 3; dsDNA, one strand shown
Method in brief: as §1

SPIC = molecular target: T2, SPIC (Homo sapiens, UniProt Q8N5J4 1-248); details: protein: recombinant; tags: N-terminal GST; dsDNA, one strand shown
T2 sequence: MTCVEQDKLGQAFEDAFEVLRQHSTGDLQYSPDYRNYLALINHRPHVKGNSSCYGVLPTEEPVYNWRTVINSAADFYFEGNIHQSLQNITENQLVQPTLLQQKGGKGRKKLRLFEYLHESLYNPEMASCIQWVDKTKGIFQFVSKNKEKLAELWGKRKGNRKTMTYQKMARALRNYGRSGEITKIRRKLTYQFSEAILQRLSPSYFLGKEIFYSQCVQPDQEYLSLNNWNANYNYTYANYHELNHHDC
Method in brief: as §1

ELF4 = ELF4 (Homo sapiens, UniProt Q99607 1-663); details: protein: recombinant; tags: N-terminal GST; dsDNA, one strand shown
Method in brief: as §1

ELK4 = molecular target: T3, ELK4 (Homo sapiens, UniProt P28324-2 1-405); details: protein: recombinant; tags: N-terminal GST; dsDNA, one strand shown
T3 sequence: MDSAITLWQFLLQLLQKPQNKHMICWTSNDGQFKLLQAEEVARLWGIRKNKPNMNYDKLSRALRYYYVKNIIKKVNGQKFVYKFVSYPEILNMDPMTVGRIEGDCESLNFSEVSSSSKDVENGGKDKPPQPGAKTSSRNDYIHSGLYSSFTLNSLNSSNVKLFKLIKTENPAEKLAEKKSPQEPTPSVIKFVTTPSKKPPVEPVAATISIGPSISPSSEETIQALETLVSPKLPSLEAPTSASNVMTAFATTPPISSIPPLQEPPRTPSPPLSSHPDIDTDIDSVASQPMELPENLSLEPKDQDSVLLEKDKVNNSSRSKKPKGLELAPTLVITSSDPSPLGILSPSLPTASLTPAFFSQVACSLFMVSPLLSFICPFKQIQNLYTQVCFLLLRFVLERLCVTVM
Method in brief: as §1

ETV2 = molecular target: T4, ETV2 (Homo sapiens, UniProt O00321 1-342); details: protein: recombinant; tags: N-terminal GST; dsDNA, one strand shown
T4 sequence: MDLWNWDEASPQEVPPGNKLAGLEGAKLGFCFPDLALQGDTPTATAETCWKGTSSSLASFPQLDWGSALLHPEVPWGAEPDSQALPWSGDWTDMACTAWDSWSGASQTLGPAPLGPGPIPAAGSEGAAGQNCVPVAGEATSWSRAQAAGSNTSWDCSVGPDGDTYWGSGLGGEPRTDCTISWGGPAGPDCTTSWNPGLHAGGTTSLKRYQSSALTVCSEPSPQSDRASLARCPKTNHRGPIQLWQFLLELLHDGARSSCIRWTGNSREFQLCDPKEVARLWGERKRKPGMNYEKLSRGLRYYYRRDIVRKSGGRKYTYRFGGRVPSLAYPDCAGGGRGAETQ
Method in brief: as §1

ELF3 = molecular target: T5, ELF3 (Homo sapiens, UniProt P78545 1-371); details: protein: recombinant; tags: N-terminal GST; dsDNA, one strand shown
T5 sequence: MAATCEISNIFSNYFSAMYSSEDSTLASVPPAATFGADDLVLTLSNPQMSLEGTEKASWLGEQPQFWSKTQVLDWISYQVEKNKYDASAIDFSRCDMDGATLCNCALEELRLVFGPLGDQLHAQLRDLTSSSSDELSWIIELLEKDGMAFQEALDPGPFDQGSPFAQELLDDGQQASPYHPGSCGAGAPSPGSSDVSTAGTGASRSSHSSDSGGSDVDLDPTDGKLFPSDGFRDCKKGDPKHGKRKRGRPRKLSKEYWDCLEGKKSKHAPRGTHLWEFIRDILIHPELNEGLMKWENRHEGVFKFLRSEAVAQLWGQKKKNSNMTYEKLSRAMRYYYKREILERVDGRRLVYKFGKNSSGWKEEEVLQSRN
Method in brief: as §1

CRX = CRX (Homo sapiens, UniProt O43186 1-299); details: protein: recombinant; tags: N-terminal GST; dsDNA, one strand shown
Method in brief: as §1

ETV1 = ETV1 (Homo sapiens, UniProt P50549 1-477); details: protein: recombinant; tags: N-terminal GST; dsDNA, one strand shown
Method in brief: as §1

ERF = molecular target: T6, ERF (Homo sapiens, UniProt P50548 1-548); details: protein: recombinant; tags: N-terminal GST; dsDNA, one strand shown
T6 sequence: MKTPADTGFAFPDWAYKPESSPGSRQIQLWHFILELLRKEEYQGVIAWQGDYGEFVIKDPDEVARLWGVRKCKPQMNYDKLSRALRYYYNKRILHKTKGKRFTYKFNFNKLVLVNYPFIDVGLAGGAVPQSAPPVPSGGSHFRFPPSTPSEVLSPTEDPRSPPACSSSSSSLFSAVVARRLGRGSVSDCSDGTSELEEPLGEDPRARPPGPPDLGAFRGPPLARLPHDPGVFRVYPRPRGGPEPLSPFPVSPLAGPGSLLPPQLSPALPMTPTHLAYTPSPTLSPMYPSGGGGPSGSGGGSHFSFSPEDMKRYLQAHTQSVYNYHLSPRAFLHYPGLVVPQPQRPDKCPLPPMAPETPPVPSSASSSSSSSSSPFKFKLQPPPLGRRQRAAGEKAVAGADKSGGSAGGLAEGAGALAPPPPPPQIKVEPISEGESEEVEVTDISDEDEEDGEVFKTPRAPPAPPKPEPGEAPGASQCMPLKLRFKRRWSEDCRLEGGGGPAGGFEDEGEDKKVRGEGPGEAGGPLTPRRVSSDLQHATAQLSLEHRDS
Method in brief: as §1

ETV3L = molecular target: T7, ETV3L (Homo sapiens, UniProt Q6ZN32 1-361); details: protein: recombinant; tags: N-terminal GST; dsDNA, one strand shown
T7 sequence: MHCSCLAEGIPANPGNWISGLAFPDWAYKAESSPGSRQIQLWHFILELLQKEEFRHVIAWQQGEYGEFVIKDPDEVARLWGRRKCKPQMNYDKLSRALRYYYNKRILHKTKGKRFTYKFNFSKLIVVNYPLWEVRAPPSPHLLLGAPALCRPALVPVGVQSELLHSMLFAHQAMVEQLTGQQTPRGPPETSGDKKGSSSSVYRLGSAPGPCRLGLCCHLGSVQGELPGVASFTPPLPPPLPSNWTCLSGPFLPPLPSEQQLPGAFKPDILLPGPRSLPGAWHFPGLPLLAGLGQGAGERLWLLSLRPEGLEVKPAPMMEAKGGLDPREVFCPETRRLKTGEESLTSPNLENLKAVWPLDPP
Method in brief: as §1

ETS2 = molecular target: T8, ETS2 (Homo sapiens, UniProt P15036 1-469); details: protein: recombinant; tags: N-terminal GST; dsDNA, one strand shown
T8 sequence: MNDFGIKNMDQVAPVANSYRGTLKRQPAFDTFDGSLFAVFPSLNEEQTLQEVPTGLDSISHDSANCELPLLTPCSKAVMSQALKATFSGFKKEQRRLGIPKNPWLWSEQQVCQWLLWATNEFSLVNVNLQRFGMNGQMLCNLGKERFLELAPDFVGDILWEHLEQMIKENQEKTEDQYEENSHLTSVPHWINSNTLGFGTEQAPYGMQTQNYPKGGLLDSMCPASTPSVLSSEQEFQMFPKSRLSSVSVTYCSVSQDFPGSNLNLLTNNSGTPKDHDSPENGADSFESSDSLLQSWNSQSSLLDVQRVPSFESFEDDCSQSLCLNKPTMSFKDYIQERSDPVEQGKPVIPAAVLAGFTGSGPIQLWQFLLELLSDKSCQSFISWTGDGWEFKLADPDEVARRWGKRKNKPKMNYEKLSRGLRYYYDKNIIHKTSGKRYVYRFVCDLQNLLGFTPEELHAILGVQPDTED
Method in brief: as §1

SPDEF = molecular target: T9, SPDEF (Homo sapiens, UniProt O95238 1-335); details: protein: recombinant; tags: N-terminal GST; dsDNA, one strand shown
T9 sequence: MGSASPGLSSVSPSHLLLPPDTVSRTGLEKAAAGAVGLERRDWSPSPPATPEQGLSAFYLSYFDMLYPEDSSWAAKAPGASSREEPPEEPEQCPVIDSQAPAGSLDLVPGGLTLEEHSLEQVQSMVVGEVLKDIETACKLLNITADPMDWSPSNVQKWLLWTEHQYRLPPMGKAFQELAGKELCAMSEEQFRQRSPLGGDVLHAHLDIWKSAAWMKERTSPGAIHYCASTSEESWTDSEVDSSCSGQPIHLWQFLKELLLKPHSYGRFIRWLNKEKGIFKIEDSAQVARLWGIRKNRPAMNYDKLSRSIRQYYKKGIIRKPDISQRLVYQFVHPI
Method in brief: as §1

ETV7 = molecular target: T10, ETV7 (Homo sapiens, UniProt Q9Y603 1-341); details: protein: recombinant; tags: N-terminal GST; dsDNA, one strand shown
T10 sequence: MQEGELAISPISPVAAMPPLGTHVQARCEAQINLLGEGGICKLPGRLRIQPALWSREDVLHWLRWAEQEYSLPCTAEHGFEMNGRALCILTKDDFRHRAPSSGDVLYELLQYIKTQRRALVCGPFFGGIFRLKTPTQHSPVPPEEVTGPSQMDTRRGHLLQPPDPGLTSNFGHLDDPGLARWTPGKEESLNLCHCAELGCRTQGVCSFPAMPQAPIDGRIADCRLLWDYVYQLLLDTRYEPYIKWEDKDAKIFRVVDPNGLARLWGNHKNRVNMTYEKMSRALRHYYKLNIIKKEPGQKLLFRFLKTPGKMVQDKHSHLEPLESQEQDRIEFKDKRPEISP
Method in brief: as §1

ELF5 = molecular target: T11, ELF5 (Homo sapiens, UniProt Q9UKW6-2 1-255); details: protein: recombinant; tags: N-terminal GST; dsDNA, one strand shown
T11 sequence: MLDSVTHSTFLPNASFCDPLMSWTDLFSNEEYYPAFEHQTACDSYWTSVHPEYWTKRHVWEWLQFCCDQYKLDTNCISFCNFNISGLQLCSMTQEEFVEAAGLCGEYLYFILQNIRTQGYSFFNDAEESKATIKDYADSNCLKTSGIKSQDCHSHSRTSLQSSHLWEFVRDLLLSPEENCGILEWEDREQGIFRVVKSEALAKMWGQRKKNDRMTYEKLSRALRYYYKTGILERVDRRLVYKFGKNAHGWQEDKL
Method in brief: as §1

ETV3 = molecular target: T12, ETV3 (Homo sapiens, UniProt P41162-2 1-143); details: protein: recombinant; tags: N-terminal GST; dsDNA, one strand shown
T12 sequence: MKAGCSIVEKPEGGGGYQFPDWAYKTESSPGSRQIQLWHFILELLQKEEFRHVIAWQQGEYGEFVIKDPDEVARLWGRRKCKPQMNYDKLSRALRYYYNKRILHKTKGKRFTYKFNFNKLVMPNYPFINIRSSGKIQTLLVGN
Method in brief: as §1

ETV6 = ETV6 (Homo sapiens, UniProt P41212 1-452); details: protein: recombinant; tags: N-terminal GST; dsDNA, one strand shown
Method in brief: as §1

Chain of ETV6 (P41212 whole entry): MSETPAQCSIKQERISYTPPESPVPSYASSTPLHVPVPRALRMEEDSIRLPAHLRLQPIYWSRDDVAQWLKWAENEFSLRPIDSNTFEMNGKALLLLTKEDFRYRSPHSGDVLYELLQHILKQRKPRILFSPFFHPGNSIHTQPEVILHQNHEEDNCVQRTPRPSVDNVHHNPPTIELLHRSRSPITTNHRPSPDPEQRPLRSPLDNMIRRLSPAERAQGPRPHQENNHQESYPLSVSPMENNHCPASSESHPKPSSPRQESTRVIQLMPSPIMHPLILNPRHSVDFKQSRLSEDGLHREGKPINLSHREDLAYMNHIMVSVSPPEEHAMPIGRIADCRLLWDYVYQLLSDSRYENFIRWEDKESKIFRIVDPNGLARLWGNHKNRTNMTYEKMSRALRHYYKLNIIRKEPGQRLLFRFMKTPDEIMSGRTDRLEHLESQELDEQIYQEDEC
Chain of ETV5 (P41161 whole entry): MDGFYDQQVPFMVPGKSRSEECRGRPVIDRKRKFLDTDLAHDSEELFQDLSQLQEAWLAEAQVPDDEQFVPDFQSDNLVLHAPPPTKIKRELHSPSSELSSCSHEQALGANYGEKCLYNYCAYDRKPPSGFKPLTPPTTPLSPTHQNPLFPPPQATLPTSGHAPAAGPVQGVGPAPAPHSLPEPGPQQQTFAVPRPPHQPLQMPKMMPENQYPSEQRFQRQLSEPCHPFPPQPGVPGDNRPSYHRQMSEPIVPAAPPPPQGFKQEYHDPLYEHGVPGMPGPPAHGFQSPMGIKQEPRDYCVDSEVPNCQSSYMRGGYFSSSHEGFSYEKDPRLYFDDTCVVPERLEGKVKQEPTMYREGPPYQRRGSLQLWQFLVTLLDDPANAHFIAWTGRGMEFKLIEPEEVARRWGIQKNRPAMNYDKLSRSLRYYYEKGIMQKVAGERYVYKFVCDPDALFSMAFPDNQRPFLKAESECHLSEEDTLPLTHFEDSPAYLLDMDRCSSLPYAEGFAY
Chain of HSF1 (Q00613 whole entry): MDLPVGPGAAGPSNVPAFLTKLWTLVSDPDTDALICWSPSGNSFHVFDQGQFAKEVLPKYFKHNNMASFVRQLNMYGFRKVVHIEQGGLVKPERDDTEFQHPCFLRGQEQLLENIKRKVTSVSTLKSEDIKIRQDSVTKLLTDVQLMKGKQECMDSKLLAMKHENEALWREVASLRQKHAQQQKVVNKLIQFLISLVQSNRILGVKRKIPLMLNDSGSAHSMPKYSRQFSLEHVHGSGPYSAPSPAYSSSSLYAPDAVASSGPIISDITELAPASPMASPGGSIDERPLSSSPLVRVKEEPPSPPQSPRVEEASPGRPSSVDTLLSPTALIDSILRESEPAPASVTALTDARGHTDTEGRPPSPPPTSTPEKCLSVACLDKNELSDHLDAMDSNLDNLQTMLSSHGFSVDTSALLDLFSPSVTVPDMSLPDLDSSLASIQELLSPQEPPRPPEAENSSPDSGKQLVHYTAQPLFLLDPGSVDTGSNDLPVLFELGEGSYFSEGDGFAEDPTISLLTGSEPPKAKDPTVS
Chain of ETV1 (P50549 whole entry): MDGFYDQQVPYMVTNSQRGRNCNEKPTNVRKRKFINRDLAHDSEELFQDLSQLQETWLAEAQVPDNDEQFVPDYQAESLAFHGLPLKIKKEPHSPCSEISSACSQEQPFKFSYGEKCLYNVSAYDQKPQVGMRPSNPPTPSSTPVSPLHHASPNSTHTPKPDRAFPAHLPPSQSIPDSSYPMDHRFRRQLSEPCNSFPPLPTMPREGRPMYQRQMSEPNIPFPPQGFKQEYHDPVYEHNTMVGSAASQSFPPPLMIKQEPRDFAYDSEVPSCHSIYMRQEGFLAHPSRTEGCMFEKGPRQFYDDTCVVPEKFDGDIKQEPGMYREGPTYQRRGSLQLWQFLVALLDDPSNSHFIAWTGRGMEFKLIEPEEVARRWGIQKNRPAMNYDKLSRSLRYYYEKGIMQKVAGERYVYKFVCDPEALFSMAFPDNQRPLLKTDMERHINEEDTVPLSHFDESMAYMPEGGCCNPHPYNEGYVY
Chain of ELF4 (Q99607 whole entry): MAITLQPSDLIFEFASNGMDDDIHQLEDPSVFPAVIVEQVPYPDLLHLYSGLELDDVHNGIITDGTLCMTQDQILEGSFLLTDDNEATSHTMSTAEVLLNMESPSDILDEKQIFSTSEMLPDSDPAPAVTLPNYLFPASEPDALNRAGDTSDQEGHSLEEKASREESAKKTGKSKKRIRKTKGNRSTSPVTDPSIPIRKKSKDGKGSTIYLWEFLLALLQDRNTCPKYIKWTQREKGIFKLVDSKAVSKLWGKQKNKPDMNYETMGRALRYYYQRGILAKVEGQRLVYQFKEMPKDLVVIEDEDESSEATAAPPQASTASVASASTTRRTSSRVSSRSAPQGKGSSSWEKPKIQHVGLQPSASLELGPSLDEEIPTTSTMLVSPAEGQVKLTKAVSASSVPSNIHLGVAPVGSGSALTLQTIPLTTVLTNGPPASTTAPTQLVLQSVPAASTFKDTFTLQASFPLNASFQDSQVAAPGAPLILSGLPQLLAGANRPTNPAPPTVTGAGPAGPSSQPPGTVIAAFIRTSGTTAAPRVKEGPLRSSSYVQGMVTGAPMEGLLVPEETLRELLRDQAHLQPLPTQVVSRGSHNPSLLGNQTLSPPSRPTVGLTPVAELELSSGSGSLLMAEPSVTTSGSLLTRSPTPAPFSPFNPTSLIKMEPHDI
Chain of CRX (O43186 whole entry): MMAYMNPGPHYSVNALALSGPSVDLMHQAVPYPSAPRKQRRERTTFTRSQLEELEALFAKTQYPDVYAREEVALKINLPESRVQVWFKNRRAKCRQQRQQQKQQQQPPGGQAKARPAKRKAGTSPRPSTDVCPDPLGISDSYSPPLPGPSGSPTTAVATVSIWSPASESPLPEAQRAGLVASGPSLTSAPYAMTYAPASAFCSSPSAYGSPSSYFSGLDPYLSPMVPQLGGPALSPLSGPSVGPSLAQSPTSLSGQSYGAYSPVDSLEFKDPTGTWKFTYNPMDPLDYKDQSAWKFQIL

Sequence: TGTTAC
- binding signal (FEV): 1.4 fold enrichment (6-mer frequency, TF over GST control)
- binding signal (ETV5): 1.47 fold enrichment (6-mer frequency, TF over GST control)
- binding signal (HSF1): 1.12 fold enrichment (6-mer frequency, TF over GST control)
- binding signal (SPIC): 1.42 fold enrichment (6-mer frequency, TF over GST control)
- binding signal (ELF4): 1.47 fold enrichment (6-mer frequency, TF over GST control)
- binding signal (ELK4): 1.51 fold enrichment (6-mer frequency, TF over GST control)
- binding signal (ETV2): 1.58 fold enrichment (6-mer frequency, TF over GST control)
- binding signal (ELF3): 1.39 fold enrichment (6-mer frequency, TF over GST control)
- binding signal (CRX): 1.19 fold enrichment (6-mer frequency, TF over GST control)
- binding signal (ETV1): 1.4 fold enrichment (6-mer frequency, TF over GST control)
- binding signal (ERF): 1.3 fold enrichment (6-mer frequency, TF over GST control)
- binding signal (ETV3L): 1.41 fold enrichment (6-mer frequency, TF over GST control)
- binding signal (ETS2): 1.39 fold enrichment (6-mer frequency, TF over GST control)
- binding signal (SPDEF): 1.54 fold enrichment (6-mer frequency, TF over GST control)
- binding signal (ETV7): 1.42 fold enrichment (6-mer frequency, TF over GST control)
- binding signal (ELF5): 1.43 fold enrichment (6-mer frequency, TF over GST control)
- binding signal (ETV3): 1.44 fold enrichment (6-mer frequency, TF over GST control)
- binding signal (ETV6): 1.31 fold enrichment (6-mer frequency, TF over GST control)
